From PubChem BioAssay AID1159580 (chemical genetic matrix, 2015)
“And” between values parts separate entries of the source, which are not always exact repeats. Equal entries are not always repeated. In all, about 5,500 compounds went through this assay and about 2,000 (36%) were called active. Inconclusive results (about 18%) are left out. Cut-off read from the data, not from the text of the source: active = normalized growth mostly below about 0.91 (no sharp cut-off); inconclusive = no clear call, values can overlap the other calls; inactive = mostly above about 0.92. The list shows a part of the results.

Assay: chemical genetic growth profiling, strain panel (AID 1159580);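 note: tested at 20 µM; growth read once vehicle control cultures reached saturation at 30 °C; 1 = growth at the plate median or of vehicle wells; lower values mean less growth of the strain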
Conditions: S. cerevisiae deletion strains, growth OD

Measured: normalized growth

CC(C)(C)CC(C)(C)c1ccc(O)c(Cc2ccc(Cl)cc2Cl)c1
inactive: locus YAL021C, strain ccr4, active compounds read low 1 | locus YAL026C, strain drs2, active compounds read low 1.03 | locus YAL030W, strain snc1, active compounds read low 1.01 | locus YBL061C, strain skt5, active compounds read low 1.01 | locus YBR009C, strain hhf1, active compounds read low 0.995 | locus YBR021W, strain FUR4, active compounds read low 0.993 | locus YBR023C, strain chs3, active compounds read low 1.02 | locus YBR171W, strain sec66, active compounds read low 1.02 | locus YBR229C, strain ROT2, active compounds read low 1.01 | locus YBR231C, strain swc5, active compounds read low 1.01 | locus YBR279W, strain paf1, active compounds read low 1.02 | locus YCL011C, strain gbp2, active compounds read low 1.01 | locus YCL016C, strain dcc1, active compounds read low 1.01 | locus YCL029C, strain bik1, active compounds read low 1.02 | locus YCL061C, strain MRC1, active compounds read low 1.02 | locus YCL069W, strain vba3, active compounds read low 1.03 | locus YCR088W, strain abp1, active compounds read low 1.02 | locus YDL005C, strain med2, active compounds read low 1.03 | locus YDL035C, strain GPR1, active compounds read low 1.01 | locus YDL040C, strain nat1, active compounds read low 1 | locus YDL074C, strain BRE1, active compounds read low 1.01 | locus YDL101C, strain DUN1, active compounds read low 1 | locus YDL134C, strain PPH21, active compounds read low 1 | locus YDL185W, strain tfp1, active compounds read low 1.01 | locus YDL192W, strain arf1, active compounds read low 1.01 | locus YDR001C, strain nth1, active compounds read low 1.02 | locus YDR069C, strain doa4, active compounds read low 1.02 | locus YDR101C, strain arx1, active compounds read low 0.997 | locus YDR137W, strain rgp1, active compounds read low 1.03 | locus YDR159W, strain sac3, active compounds read low 1.02 | locus YDR162C, strain NBP2, active compounds read low 1 | locus YDR195W, strain ref2 1.08 | locus YDR297W, strain sur2, active compounds read low 1.01 | locus YDR318W, strain mcm21, active compounds read low 1.01 | locus YDR334W, strain swr1, active compounds read low 1.04 | locus YDR335W, strain msn5, active compounds read low 1.04 | locus YDR388W, active compounds read low 1.01 | locus YDR392W, strain spt3, active compounds read low 0.894 | locus YDR502C, strain sam2, active compounds read low 1.02 | locus YEL003W, strain gim4, active compounds read low 1.02 | locus YEL037C, strain rad23, active compounds read low 1.02 | locus YEL061C, strain CIN8 (second series), active compounds read low 1.03 | locus YEL061C, strain CIN8, active compounds read low 1 | locus YER015W, strain faa2, active compounds read low 1.01 | locus YER016W, strain bim1, active compounds read low 1.03 | locus YER110C, active compounds read low 1.02 | locus YER111C, strain swi4, active compounds read low 1.05 | locus YER155C, strain BEM2 (second series), active compounds read low 1.08 | locus YER155C, strain BEM2, active compounds read low 0.998 | locus YER167W, strain BCK2, active compounds read low 1 | locus YFR010W, strain ubp6, active compounds read low 1.02 | locus YGL078C, strain dbp3, active compounds read low 1.02 | locus YGL086W, strain mad1, active compounds read low 1.01 | locus YGL167C, strain pmr1, active compounds read low 1.02 | locus YGL173C, strain kem1, active compounds read low 1.02 | locus YGL227W, strain vid30, active compounds read low 1.02 | locus YGL240W, strain doc1, active compounds read low 1.03 | locus YGL248W, strain PDE1, active compounds read low 1 | locus YGL253W, strain hxk2, active compounds read low 1.03 | locus YGR078C, strain PAC10, active compounds read low 0.997 | locus YGR135W, strain pre9, active compounds read low 1.01 | locus YGR229C, strain SMI1, active compounds read low 0.992 | locus YGR252W, strain gcn5, active compounds read low 1.04 | locus YHR013C, strain ard1, active compounds read low 1.02 | locus YHR027C, strain rpn1, active compounds read low 1.02 | locus YHR030C, strain SLT2, active compounds read low 1 and 1.03 | locus YHR079C, strain IRE1 (second series), active compounds read low 1.01 | locus YHR079C, strain IRE1, active compounds read low 1.05 | locus YHR094C, strain hxt1, active compounds read low 1.01 | locus YHR129C, strain ARP1, active compounds read low 1.01 | locus YHR142W, strain chs7, active compounds read low 1.02 | locus YHR200W, strain rpn10, active compounds read low 1.01 | locus YIL066C, strain RNR3, active compounds read low 1.01 | locus YIL073C, strain SPO22, active compounds read low 1.04 | locus YIL125W, strain kgd1, active compounds read low 1.02 | locus YIR030C, strain dcg1, active compounds read low 1.02 | locus YJL092W, strain hpr5, active compounds read low 1.02 | locus YJL095W, strain BCK1 (second series), active compounds read low 1.01 | locus YJL095W, strain BCK1, active compounds read low 1.01 and 1.04 | locus YJL115W, strain asf1, active compounds read low 1.04 | locus YJL129C, strain trk1, active compounds read low 0.981 | locus YJL134W, strain LCB3, active compounds read low 1.01 | locus YJL154C, strain vps35, active compounds read low 1.02 | locus YJL164C, strain tpk1, active compounds read low 0.994 | locus YJL166W, strain qcr8, active compounds read low 1.02 | locus YJL168C, strain set2, active compounds read low 1.01 | locus YJL187C, strain SWE1 (second series), active compounds read low 1.01 | locus YJL187C, strain SWE1, active compounds read low 1.01 | locus YJR043C, strain POL32, active compounds read low 1.01 | locus YJR066W, strain TOR1, active compounds read low 0.925
